This passage reports growth results from PubChem BioAssay (NCI).

The panel holds about 83,000 compounds, 20% with a hit somewhere; the sample as a whole holds those more often.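 48-hour exposure, single concentration, 96-well plates; percent growth endpoint where 0 means no net growth. Active: below 10.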 Calls of active or inactive are those of the source.

This assay relates to IGROV1 ovarian. Description: NCI-60 one-dose screen, 48 h (100 = growth as untreated, 0 = no growth, -100 = all killed). Conditions: 10 µM unless noted. The protocol:
Growth inhibition of the IGROV1 human tumor cell line is measured as a screen for anti-cancer activity. Cells are grown in 96 well plates and exposed to the test compound for 48 hours. Compounds are tested at a single concentration, which is 10^-5 M for most compounds. The reported endpoint is percent growth (GI% or GIPRCNT), where numbers from 0 - 100% represent growth inhibition, and numbers from -100% - 0 represent cell death. For example, a value of 40 represents 60% growth inhibition. A value of 0 means no net growth occurred over the course of the experiment. A value of -40 indicates 40% of cells at the beginning of the experiment died by the end of the experiment. A value of -100 means all cells are dead at the end of the experiment.
NCI-60 Human Tumor Cell Lines Screen was performed using the standard one-dose NCI protocol, which is described in more detail at https://dtp.cancer.gov/discovery_development/nci-60/default.htm.
Compounds with GIPRCNT values below 10 were considered active. Activity score was based on GIPRCNT using the following formula: […]
Score is 0 for GIPRCNT values of 100 or above, 50 for GIPRCNT values of 0, and 100 for GIPRCNT values of -100.
As to `C/C(Cc1ccc(Cl)cc1)=C(/c1ccc(Cl)cc1)c1ccc(OCCN(C)C)cc1`, the growth is 56.4% (inactive).
The same measure for `CCCCNC(=O)NS(=O)(=O)c1ccc(N2N=C(c3ccc(C)cc3C)CC2c2ccc(N(C)C)cc2)cc1` (stereo not given): 89.9% (inactive).
The figure for `CCCCCCCCc1cc[n+](CC(=O)c2ccc(Br)cc2)cc1` is 1.68% (active); for `c1ccc([P+](CCCc2n(Cc3ccc4ccccc4c3)c3ccccc3[n+]2Cc2ccc3ccccc3c2)(c2ccccc2)c2ccccc2)cc1` it is 20.8% (inactive); for `Cc1ccc(/C(=N\N=C(N)N)c2ccccc2)cc1` it is -0.836% (active).
The figure for `Cc1nc2ccccc2c(/C=C/c2ccc(Cl)cc2)c1C(=O)/C=C/c1ccc(Cl)cc1` is -51.8% (active); for `O=C1CSC(c2ccc(O)cc2)N1c1nnc(Cn2cnnc2)o1` (stereo not given) it is 104% (inactive); for `COc1cc(-c2ccc(-c3ccc(C(=N)N)nc3)s2)cc(OC)c1OC` it is 62.5% (inactive).
`CC(C)c1ccc(C(=O)OC(=O)c2ccc(C(C)C)cc2)cc1`: the growth was 98.8% (inactive).
The same measure for `C[C@@H]1C(=O)N(C[C@@H](Cc2ccccc2)NC(=O)OCc2ccccc2)[C@]1(Cc1ccccc1)C(=O)OCc1ccccc1`: 57.4% (inactive); for `O=S(=O)(Cc1ccccc1)c1nc2ccccc2s1`: 61.1% (inactive); for `COc1cc(C2CC(c3ccc(Nc4nc(Nc5ccc(F)cc5)nc(Nc5ccc(Cl)cc5)n4)cc3)=NN2C(C)=O)cc(OC)c1OC` (stereo not given): 43.5% (inactive).
With `CN(C)CCOC(=O)Nc1ccc(Cl)cc1`, the growth is 103% (inactive).
As to `O=C(/C=C/C12c3ccccc3C(c3ccccc31)C1C(=O)NC(=O)C12)c1ccc(Cl)cc1` (stereo not given), the growth was -38.6% (active).
Take `Nc1c(-c2nc3ccccc3c(=O)[nH]2)nnn1-c1ccc(Cl)cc1`: the growth is 83% (inactive).
Consider `COc1cc(C(=O)Nc2cc(O)c(CC=C(C)C)c(O)c2)cc2c1O[C@]1(C)CC[C@@H](O)C(C)(C)[C@H]1C2`, for which the growth is 61.1% (inactive).
As for `Cc1nc(Nc2ccc(NC(=S)Nc3ccccc3)cc2)nc2nc(Nc3ccc(S(=O)(=O)O)cc3)[nH]c(=O)c12`, the growth was 72% (inactive).
The same measure for `CCOC(=O)c1c2c(c(C)n1C)-c1nn(Cc3ccc(OC)cc3)cc1CC2`: 111% (inactive); for `COc1cc(-c2ncn(/C=C\c3nnco3)n2)cc(C(F)(F)F)c1`: 22.3% (inactive).
On to `O=C1c2cccc3c(-c4ccc(-c5nc6c7ccccc7c7ccccc7c6[nH]5)cc4)ccc(c23)C(=O)N1CCN1CCNCC1`, for which the growth is 72.4% (inactive).
The figure for `C=C(CNCCc1ccc(O)cc1)[C@@H]1CC[C@]2(COC3CCCCO3)CC[C@]3(C)[C@H](CC[C@@H]4[C@@]5(C)CCC(N)C(C)(C)[C@@H]5CC[C@]43C)[C@@H]12` (stereo not given in full) is -82.1% (active).
For the compound `N#Cc1c(NC(=O)c2ccc(Br)cc2)sc2c1CCCC2`, the growth was 53.7% (inactive).
`CCCCNCC(=O)Nc1ccc(C(=O)OCC)cc1`: the growth was 105% (inactive).
`CN1CCN(CCCOc2ccc3nc(Nc4cc(Cl)cc(Cl)c4)ccc3c2)CC1`: the growth was -46.8% (active).
As for `COc1cc2oc(-c3cccc(C(=O)Nc4ccc(C)cc4)c3)cc(=O)c2c(OC)c1OC`, the growth was 44.4% (inactive).
For `COc1cc(-c2cc(-c3ccc(Nc4nc(Nc5ccccc5)nc(Nc5ccc(Cl)cc5)n4)cc3)nc(N)n2)cc(OC)c1OC`, the growth is 39.2% (inactive).
The figure for `C=C1C(=O)O[C@H]2[C@H]1CC/C(C(=O)NCCCCCCCCNC(=O)/C1=C/CC[C@@]3(C)O[C@H]3[C@H]3OC(=O)C(=C)[C@@H]3CC1)=C\CC[C@@]1(C)O[C@@H]21` is 63.3% (inactive).
In the case of `O=C(Nc1ccc(N2CCCCC2)c(Cl)c1)c1ccc(Br)o1`, the growth is 75.1% (inactive).
Take `CCCCCCNCc1cc(C(C)(C)C)cc(CNCCCCCC)c1O`: the growth is -77.5% (active).
As for `C=C1c2c(C)nn(-c3ccc(NC(C)=O)cc3)c2N(C)C23CC1C1(C)c4c(C)nn(-c5ccc(NC(C)=O)cc5)c4N(C)C(C)(CC12)C3` (stereo not given), the growth is 64.8% (inactive).
Regarding `Nc1c(-c2nc3ccc(Br)cc3c(=O)[nH]2)nnn1-c1ccccc1`, the growth is 90.3% (inactive).
The same measure for `CC(=O)NCC(=O)Nc1ccc(-c2nnc3ccccn23)nc1.CC(=O)NCC(=O)Nc1ccc(-c2nnc3ccccn23)nc1.[Pt+2]`: 106% (inactive).
The same measure for `Cc1ccc(Nc2ccc(Nc3ccc(C)cc3S(=O)(=O)O)c3c2C(=O)c2ccccc2C3=O)c(S(=O)(=O)O)c1`: 114% (inactive); for `Nc1ccc2c(S(=O)(=O)O)ccc(S(=O)(=O)O)c2c1`: 82.5% (inactive); for `CCOC(=O)c1ccc(-c2ccc3cc(OC)ccc3c2)nc1C`: 102% (inactive).
Turning to `COc1cc2cc(Oc3ccc(NC(=O)Nc4cc(C(F)(F)F)cc(C(F)(F)F)c4)cc3)c(C)nc2cc1OCCN1CCCCC1`, the growth is -78.4% (active).
The figure for `C#C[C@]1(O)CC[C@H]2[C@@H]3CC=C4c5sc(N=C(N)N)nc5CC[C@]4(C)[C@H]3CC[C@@]21C` is 14.4% (inactive); for `C=C1C(=O)O[C@H]2[C@H]1CC/C(COC(=O)/C=C\C(=O)NCc1ccc(Cn3c(=O)sn(CCCI)c3=O)cc1)=C\CC[C@@]1(C)O[C@@H]21` it is -98.3% (active).
In the case of `CN(C)CN1CCN(c2ccc3nc(-c4ccc5nc(-c6ccc(C(F)(F)F)cc6)[nH]c5c4)[nH]c3c2)CC1`, the growth is 78.7% (inactive).
The figure for `N#Cc1cccc(-c2nc3ccccn3c2NCCN2CCOCC2)c1` is 97.8% (inactive).
